Where “and” joins values, the source holds several entries; their conditions need not be identical. Equal values may be shown once. Inconclusive results are not listed. Where a call stands in place of a potency, no number is given. A number with no mark means an inactive call. Calls of active or inactive are those of the source. Calls follow the shape of the full dose curve.
Assay: Nuclear factor erythroid 2-related factor 2/antioxidant responsive element (Nrf2/ARE) small molecule agonists: luciferase reporter gene qHTS assay in human keratinocytes (AID 1919969); also: nearly all actives have a fitted effect of over 35% in size
Conditions: KeratinoSens HaCaT ARE-luciferase, luminescence, 24 h; series mostly up to 92.4 µM
Text: National Center for Advancing Translational Sciences [NCATS]
Division of Preclinical Innovation [DPI]
U.S. Environmental Protection Agency [EPA]
National Institutes of Environmental Health Sciences [NIEHS]
National Toxicology Program [NTP]
U.S. Food and Drug Administration [FDA]
Oxidative stress has been implicated in the pathogenesis of a variety of diseases ranging from cancer to neurodegeneration. The antioxidant response element (ARE) signaling pathway plays an important role in the amelioration of oxidative stress. The KeratinoSens (Givaudan, Switzerland) is an in vitro test method which quantifies luciferase induction as a measure of activation of Keap1-Nrf2-antioxidationt/electrophile response element (ARE) dependant pathway in HaCaT human keratinocytes stably transfected with a selectable plasmid. The KeratinoSens assay is a cell-based assay with a reporter cell line to detect potential skin sensitizers by their ability to induce the Nrf2/ARE-response. The activation of the report gene under culture conditions can be detected by ONE-Glo Luciferase Assay System (Promega, Madison, WI). This cell line has been used to screen the Tox21 10K compound library to identify agonists that induce oxidative stress. The cytotoxicity of the Tox21 compound library against the KS-ARE cell line was tested in parallel by measuring the cell viability using CellTiter- Fluor assay system (Promega, Madison, WI) in the same wells.
HaCaT derived cell line KeratinoSens were dispensed at 1,500 cells/5uL/well in 1536-well white wall/solid bottom plates using a Multidrop Combi (ThermoFisher Scientific, Waltham, MA) dispenser. After the assay plates were incubated at 37 C/5% CO2 for 5 h, 23 nL of compounds dissolved in DMSO, positive controls or DMSO only was transferred to the assay plate by a pintool workstation (Kalypsys, San Diego, CA). The plates were incubated at 37 C/5% CO2 for 23 h, followed by addition of 1uL/well of CellTiter-Fluor reagent into the assay plates using a Flying Reagent Dispenser (Aurora Discovery, San Diego, CA) for cell viability readout that measures cytotoxicity. After 1 h incubation at 37 C/5% CO2 the fluorescence intensity was measured using a ViewLux (PerkinElmer, Shelton, CT) plate reader. Then 4uL/well of One-Glo were added using a Flying Reagent Dispenser. After the plates were incubated at room temperature for 30 min, the luminescence intensity in the assay plates was measured using ViewLux plate reader.
Potency is read from the fitted curve at half-maximal effect.

Row | Compound | Potency | activity, positive = activation
1 | CC(C)(CCC(=O)O)C(=O)O | inactive | 
2 | CN(C)CCOC(c1ccc(Cl)cc1)c1ccccn1 (stereo not given) | inactive | 
3 | CC#N | inactive | 
4 | CCC(O)CO (stereo not given) | inactive | 
5 | COc1ccc(Cl)cc1C | inactive | 
6 | O=c1oc2c(O)c(O)cc3c(=O)oc4c(O)c(O)cc1c4c23 |  | -10.8% [at 19 µM]
7 | Cc1ccc(S(=O)(=O)NC(=O)NC2CCCC2)cc1 | inactive | 
8 | O=C1c2c(O)ccc(Nc3ccc(CCO)cc3)c2C(=O)c2c([N+](=O)[O-])ccc(O)c21 | 30.6 µM (active) | 
9 | O=C(O)CCCCCCCCCCCC(=O)O | inactive | 
10 | Clc1ccc(C(c2ccccc2Cl)C(Cl)Cl)cc1 (stereo not given) | inactive | 
11 | CCOC(=O)CCC(C)=O | inactive | 
12 | [Cl][Eu]([Cl])[Cl] | inactive | 
13 | Nc1cc(S(=O)(=O)O)cc2cc(S(=O)(=O)O)cc(O)c12 | inactive | 
14 | Cc1cccc(C)c1[N+](=O)[O-] | inactive | 
15 | CCC(C)=O | inactive | 
16 | CC1CCC(C(C)C)C(O)C1 (stereo not given) | inactive | 
17 | OCCCCl | inactive | 
18 | CCc1ccc(C=O)cc1 | inactive | 
19 | COc1ccccc1C=O | inactive | 
20 | Nc1c2ccccc2nc2ccccc12 | 6.03 µM (active) and 6.68 µM (active) | 

Row | Compound | Potency | activity, positive = activation
21 | CCOCCOCCOCCO | inactive | 
22 | CO[Si](CCCNCCNCCN)(OC)OC | inactive | 
23 | C[C@]12CCC(=O)C=C1CC[C@@H]1[C@@H]2[C@@H](O)C[C@@]2(C)[C@H]1CC[C@]2(O)C(=O)CO | inactive | 
24 | CCCC/C=C\CCCCCCCCCC=O | inactive | 
25 | CCCCCCCCCCCC[N+](C)(C)CCCS(=O)(=O)[O-] | inactive | 
26 | Cc1ccccc1C(N)=O | inactive | 
27 | CC(CO)c1ccccc1 (stereo not given) | inactive | 
28 | CC(C)OC=O | inactive | 
29 | CCCCC(CC)COCCC#N (stereo not given) | inactive | 
30 | Cc1ccc(Nc2ccc(O)c3c2C(=O)c2ccccc2C3=O)cc1 | inactive | 
31 | CC1=CC(=O)c2ccccc2C1=O | 13.3 µM (active) | 
32 | COc1cc(C=O)ccc1OC(=O)C(C)C | inactive | 
33 | C=CCOC(=O)CCCCCCCC | inactive | 
34 | CN1CCCC1 | inactive | 
35 | CC(=O)O[C@@H]1CC2C3CCc4cc(OC(=O)c5ccccc5)ccc4C3CCC2(C)[C@H]1OC(C)=O (stereo not given in full) | inactive | 
36 | O=S(=O)(O)C(F)(F)F | inactive | 
37 | NNS(=O)(=O)c1ccc(Oc2ccc(S(=O)(=O)NN)cc2)cc1 | inactive | 
38 | CCCOCCC | inactive | 
39 | CC(=O)OCC(=O)Nc1cc(C#N)cc(NC(=O)COC(C)=O)c1Cl | inactive | 
40 | O=C1C(c2[nH]c3ccc(S(=O)(=O)O)cc3c2O)=Nc2ccc(S(=O)(=O)O)cc21 | inactive | 

— PubChem BioAssay (Tox21)
